{"source": "PubChem BioAssay AID2590", "about": "(National Center for Advancing Translational Sciences (NCATS), 2010)", "note": "Several values for one entry are separate records, joined by “and”; a condition that tells them apart may be missing. Equal values may be shown once. Records with an inconclusive call do not appear. Unmarked numbers belong to inactive results. Activity calls are given as the source filed them. Calls follow the shape of the dose curve; as a rule, active = well fitted curve in the direction sought with a large enough effect; inconclusive = small, poorly fitted or top-dose-only effect, or another doubt; inactive = no such curve, though single readings can be large or run the other way. Potency is read from the fitted curve at half-maximal effect."}
{"target": "Lysosomal acid glucosylceramidase (Homo sapiens) (UniProt P04062)", "sequence (P04062 whole entry N409S)": "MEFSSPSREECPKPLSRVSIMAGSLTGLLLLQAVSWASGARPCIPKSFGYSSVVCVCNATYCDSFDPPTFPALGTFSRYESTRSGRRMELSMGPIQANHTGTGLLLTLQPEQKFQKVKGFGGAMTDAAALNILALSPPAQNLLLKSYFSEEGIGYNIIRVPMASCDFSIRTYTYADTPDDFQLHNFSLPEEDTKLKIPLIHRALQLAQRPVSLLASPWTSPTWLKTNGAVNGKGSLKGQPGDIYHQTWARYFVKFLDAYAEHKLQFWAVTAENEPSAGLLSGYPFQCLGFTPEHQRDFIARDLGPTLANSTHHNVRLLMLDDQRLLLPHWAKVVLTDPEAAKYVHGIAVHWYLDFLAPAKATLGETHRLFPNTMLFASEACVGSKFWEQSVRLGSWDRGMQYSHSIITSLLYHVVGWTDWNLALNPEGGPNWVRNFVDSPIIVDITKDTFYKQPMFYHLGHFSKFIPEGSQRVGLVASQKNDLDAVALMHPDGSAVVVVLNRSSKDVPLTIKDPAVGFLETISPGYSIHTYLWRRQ", "assay": "qHTS Assay for Inhibitors and Activators of N370S glucocerebrosidase as a Potential Chaperone Treatment of Gaucher Disease: Primary Screen Confirmation;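 as to Potency: enzyme source is Gaucher patient spleen homogenate not purified recombinant protein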;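 as to activity change, negative = inhibition: 0% = enzyme with DMSO and -100% = no enzyme basal signal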", "conditions": "N370S glucocerebrosidase enzyme activity, fluorogenic substrate; series mostly up to 54 µM; activity change, negative = inhibition: at the top concentration", "procedure,_shortened": "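Patient-spleen homogenate carrying N370S GC (27 ug) in pH 5.0 citrate buffer with 0.01% Tween-20, 1 mM 4-methylumbelliferyl-beta-glucoside, 40 min at 37C; fluorescence 365/440 nm after NaOH/glycine stop; AC50 from Hill fits.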", "units": {"activity change, negative = inhibition": "%"}}
{"smiles": "S=C(NCCCc1cnc[nH]1)NCCCN(Cc1ccc(Cl)cc1)c1ccc(Br)cn1", "Potency": "1.16 µM (active)"}
{"smiles": "O=S(=O)(c1ccc(F)cc1)N1CCN(c2nc(-c3ccccc3)nc3ccccc23)CC1", "Potency": "6.51 µM (active)"}
{"smiles": "O=S(=O)(c1cccc(F)c1)N1CCN(c2nc(-c3cccs3)nc3ccccc23)CC1", "Potency": "1.01 µM (active)"}
{"smiles": "CCCCNC(=S)NCCCN(Cc1ccc(Cl)c(Cl)c1)c1ccc(Br)cn1", "activity change, negative = inhibition": -6.05}
{"smiles": "CCC(=O)OCCNc1nc(-c2ccccc2)nc2ccccc12", "Potency": "16 µM (active)"}
{"smiles": "O=S(=O)(c1cnc2ccccc2c1)N1CCN(c2nc(-c3cccs3)nc3ccccc23)CC1", "Potency": "0.897 µM (active)"}
{"smiles": "N#Cc1cccc(S(=O)(=O)N2CCN(c3nc(-c4cccs4)nc4ccccc34)CC2)c1", "Potency": "2.01 µM (active)"}
{"smiles": "CCCCNC(=O)c1cc2c(=O)n3cccc(C)c3nc2s1", "activity change, negative = inhibition": 23.8}
{"smiles": "COc1ccccc1NC(=O)COc1ccccc1C(=O)Nc1ccccc1", "activity change, negative = inhibition": 10.7}
{"smiles": "COCCNC(=O)/C(C#N)=C/c1c(N2CCN(C)CC2)nc2c(C)cccn2c1=O", "activity change, negative = inhibition": 0.625}
{"smiles": "CNCCN(C)c1nc(-c2cccs2)nc2ccccc12", "activity change, negative = inhibition": -7.1}
{"smiles": "Cc1ccc(S(=O)(=O)N2CCN(c3nc(-c4cccs4)nc4ccccc34)CC2)cc1", "Potency": "259 nM (active) and 730 nM (active) and 366 nM (active)"}
{"smiles": "O=S(=O)(c1ccc2c(c1)OCCO2)N1CCN(c2nc(-c3ccccc3)nc3ccccc23)CC1", "Potency": "3.2 µM (active)"}
{"smiles": "Cc1cc(C)nc(NC(=O)Cc2ccc(Cl)cc2)c1", "activity change, negative = inhibition": -22.5}
{"smiles": "O=S(=O)(c1ccc2ccccc2c1)N1CCN(c2nc(-c3cccs3)nc3ccccc23)CC1", "Potency": "0.326 µM (active)"}
{"smiles": "O=S(=O)(c1ccc2ncsc2c1)N1CCN(c2nc(-c3cccs3)nc3ccccc23)CC1", "Potency": "0.366 µM (active)"}
{"smiles": "O=S(=O)(c1ccccc1)N1CCN(c2nccc(-c3cccs3)n2)CC1", "activity change, negative = inhibition": -3.77}
{"smiles": "Cc1nc2nc(-c3ccc(F)cc3)cn2nc1C", "activity change, negative = inhibition": 10.6}
{"smiles": "C#CCOCCOCCOCCNc1nc(N2CCN(C(=O)CCCCCCCCCCNC(=O)[C@H](CO)n3cc(CCCSC)nn3)CC2)nc(N2CCN(C(=O)CCCCCCCCCCNC(=O)[C@H](CCCN=C(N)N)n3cc(C[C@@H](C)CC)nn3)CC2)n1", "Potency": "6.51 µM (active)"}
{"smiles": "Cc1ccc(S(=O)(=O)N2CCN(c3nc(-c4ccc(CN5CCOCC5)s4)nc4ccccc34)CC2)cc1", "Potency": "11.3 µM (active)"}
{"smiles": "COc1ccc(S(=O)(=O)N2CCN(c3nc(-c4cccs4)nc4ccccc34)CC2)cc1OC", "Potency": "1.16 µM (active)"}
{"smiles": "NS(=O)(=O)c1ccc(S(=O)(=O)N2CCN(c3nc(-c4cccs4)nc4ccccc34)CC2)cc1", "Potency": "3.26 µM (active)"}
{"smiles": "CCCCN(CCCN)c1ccc(Br)cn1", "activity change, negative = inhibition": -10.7}
{"smiles": "O=S(=O)(c1ccc(Cl)cc1)N1CCN(c2nc(-c3cccs3)nc3ccccc23)CC1", "Potency": "1.46 µM (active) and 1.13 µM (active) and 1.63 µM (active)"}
{"smiles": "Cc1ccc(S(=O)(=O)N2CCN(c3ccnc(-c4cccs4)n3)CC2)cc1", "Potency": "9.19 µM (active)"}
{"smiles": "NC(=NCCCCCCN=C(N)/N=C(\\N)Nc1ccc(Cl)cc1)/N=C(\\N)Nc1ccc(Cl)cc1", "Potency": "11.6 µM (active) and 18.3 µM (active) and 16.3 µM (active)"}
{"smiles": "Cc1ccc(S(=O)(=O)N2CCC(c3nc(-c4cccs4)nc4ccccc34)CC2)cc1", "activity change, negative = inhibition": -20.3}
{"smiles": "CCOC(=O)c1ccc(S(=O)(=O)N2CCN(c3nc(-c4ccccc4)nc4ccccc34)CC2)cc1", "Potency": "5.17 µM (active)"}
{"smiles": "COc1ccc(NC(=O)Nc2cccc(C)n2)c(OC)c1", "activity change, negative = inhibition": 18.6}
